# In the supplement of paper PMC3342239:
# Structures can show the parent of a compound that is named as a salt.
# Test system: Saccharomyces cerevisiae
# Test: fraction of cells in G1 phase (DNA content, flow cytometry); higher = more cells with unreplicated DNA (G1 delay)
# Conditions: temperature: 30 C; YPD; JTY2953 pdr5 snq2 (sensitized); drug added to: cultures diluted from stationary phase; 6-7 h
# Summary of the method: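 Library drugs were added to S. cerevisiae in YPD at 30°C, with fixation after 6–7 h for sensitized JTY2953 diluted 1∶200 from overnight and given a final 20 µg/ml, 6 h for dividing JTY2953, and 4.33 h for BY4741. Ethanol-fixed cells stained with SYTOX Green were read by flow cytometry, 10,000 events each. The G1 fraction is the ratio of the Dean-Jett-Fox G1 peak area to the G1 plus G2/M areas.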
row,Structure (SMILES),fraction of cells in G1 phase
1,CC(C(=O)O)c1cccc(C(=O)c2ccccc2)c1 (stereo unspecified) [Ketoprofen] (78.6509 µM),0.502
2,NC1CCN(c2nc3c(cc2F)c(=O)c(C(=O)O)cn3-c2ccc(F)cc2F)C1 (stereo unspecified) [Tosufloxacin] (49.4619 µM),0.428
3,C=C(CC)C(=O)c1ccc(OCC(=O)O)c(Cl)c1Cl [Ethacrynic acid] (65.9752 µM),0.513
4,Cc1nc2c([nH]1)c(=O)n(C)c(=O)n2Cc1ccco1 [Furafylline] (76.8479 µM),0.463
5,CC(C)NCC(O)COc1ccc(CC(N)=O)cc1 (stereo unspecified) [Atenolol] (75.0911 µM),0.454
6,CCC[C@@H]1C[C@@H](C(=O)N[C@@H]([C@H]2O[C@H](SC)[C@H](O)[C@@H](O)[C@H]2O)[C@H](C)Cl)N(C)C1 [Clindamycin HCl] (47.0598 µM),0.505
7,O=P(O)(O)C(Cl)(Cl)P(=O)(O)O [Clodronate disodium] (81.6683 µM),0.505
8,CCCCC1C(=O)N(c2ccccc2)N(c2ccccc2)C1=O [Phenylbutazone] (64.8543 µM),0.499
9,COc1c(C)c2c(c(O)c1C/C=C(\C)CCC(=O)OCCN1CCOCC1)C(=O)OC2 [Mycophenolate mofetil] (46.1355 µM),0.513
10,C[C@H]1c2cccc(O)c2C(O)=C2C(=O)[C@]3(O)C(O)=C(C(N)=O)C(=O)[C@@H](N(C)C)[C@@H]3[C@@H](O)[C@@H]21 [Doxycycline HCl] (44.9999 µM),0.53
11,CCOC(=O)c1cnc2c(cnn2CC)c1NN=C(C)C [Etazolate] (69.1229 µM),0.5
